# Measurements published in PubChem BioAssay (EPA / NIEHS).
# Activity calls are given as the source filed them. How the source made its calls: active means hit-call score of the fitted dose curve at least 0.9, where 1 is the maximum; inactive means score below 0.9.
# Experiment: CCTE_Padilla_ZF_Score.Living: CCTE's 144 Hour Post-fertilization zebrafish Assay Score for Viability, Padilla Lab (AID 2284410);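 further: larval death at 6 dpf judged by absent heartbeat or coagulation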
# Procedure: CCTE_Padilla_ZF_Phenotype_Score is a whole embryo, multiplexed assay using zebrafish ova exposed for 144 hours post fertilization on a 96-well plate.CCTE_Padilla_ZF_Score.Living is one of one assay component(s) measured or calculated from the CCTE_Padilla_ZF_Phenotype_Score assay. It is designed to make measurements of zebrafish development as detected with brightfield microscopy of developing zebrafish embryos.Data from the assay component CCTE_Padilla_ZF_Score.Living was analyzed into 1 assay endpoints. This assay endpoint, CCTE_Padilla_ZF_Score.Living, was analyzed in the positive analysis fitting direction relative to DMSO as the negative control and baseline of activity. Using a type of viability reporter, gain-of-signal activity can be used to understand changes in developmentals as they relate to the whole embryo. To generalize the intended target to other relatable targets, this assay endpoint is annotated to the zebrafish development intended target family, where the subfamily is embryonic mortality.
# Zebrafish husbandry: Wild type adult zebrafish (Danio rerio; undefined outbred stock obtained from Aquatic Research Organisms, Hampton, NH, 03842) were housed in an AAALAC-approved animal facility at 28C with a 14:10 h light: dark cycle (lights on at 08:30 h). Adult fish (2-3 females per male; density = 15-20 adults per tank) were kept in one of several 9-liter (L) flow-through colony tanks (Aquaneering Inc., San Diego, CA). All adults in a colony tank were placed in a 2 L (static) breeding tank (Aquatic Habitats, Apopka, FL) one hour prior to light onset. Typically, adults from two to three colony tanks were mated on the same day. Two hours after light onset the adults were returned to the colony tank. All embryos were gathered from each breeder tank, pooled, and placed in a 28C water bath for 2 h, followed by two washes with 0.06% bleach (v/v) in 10% Hanks' Balanced Salt Solution (13.7 mM NaCl 0.54 mM KCl, 25 uM Na2HPO4, 130 uM CaCl2 100 um MgSO4 and 420 um NaHCO3,), hereafter referred to as Hanks' solution, for 5 min in order to remove any residual bacteria or fungi. Immediately following washing, the embryos were examined, and healthy embryos were separated from dead or unfertilized eggs and moved into fresh Hanks'. Chemical exposures: Zebrafish embryos were exposed in 96-well plates. Between 6- and 8-hours post fertilization (hpf), healthy embryos (with chorions) were transferred, one embryo per well, into 96 well (0.5 mL) microtiter plates (Cell Culture-Treated, Flat-Bottom Microplate 96 well [Corning Costar, Kennebunk, ME; Cat 09-761-145]) filled with 200 uL of Hanks' solution. A random number generator was used to assign the order in which the rows of embryos were plated in 96 well plates each week. After plating, the embryos were dosed with 0.8 uL of the chemical dosing solution then immediately sealed with AlumaSeal II (Excel Scientific Inc, Victorville, CA) to prevent volatilization of the chemicals, and then placed in a leakproof secondary container. These containers were placed in an incubator maintained on a 14:10 h light: dark cycle at 26C for rearing. On 5 dpf, live larvae were gently moved out of the plate with test chemicals and into a new 96 well mesh plate (Millipore Corp., Bedford, MA) with just the Hanks' solution. Once within the mesh well plate, the animals were rinsed with 400 uL of fresh Hanks' three times, and then the plates were covered with a non-adhesive material (Microseal A, BioRad, Hercules, CA), plate lid added, and then plate sides wrapped in Parafilm (PM992, Bermis Company, Neenah, WI), and returned to the incubator. […]
SMILES,outcome,AC50
FC(F)(F)C(F)(F)C(F)(F)N(C(F)(F)C(F)(F)C(F)(F)F)C(F)(F)C(F)(F)C(F)(F)F,inactive,
O=C(O)C(F)(F)C(F)(F)C(F)(F)F,inactive,
O=C(O)C(F)(F)C(F)(F)OC(F)(F)F,inactive,
O=C(O)C(F)(F)C(F)(F)C(F)(F)C(F)(F)C(F)(F)C(F)(F)C(F)(F)C(F)(F)Cl,,35.5 µM (active)
O=C(O)C(F)(OC(F)(F)C(F)(OC(F)(F)C(F)(F)C(F)(F)F)C(F)(F)F)C(F)(F)F (stereo not given),inactive,
OCC(F)(F)C(F)(F)C(F)(F)F,inactive,
O=C(O)C=C(C(F)(F)F)C(F)(F)F,inactive,
O=C(O)C(F)(F)C(F)(F)C(F)(F)C(F)(F)F,inactive,
FC(F)(F)C(F)(F)C(F)(F)C(F)(F)C(F)(F)C(F)(F)CC1CO1 (stereo not given),inactive,
CCO[Si](CCC(F)(F)C(F)(F)C(F)(F)C(F)(F)C(F)(F)C(F)(F)F)(OCC)OCC,inactive,
Cc1ccc(S(=O)(=O)OCC(F)(F)C(F)(F)C(F)(F)C(F)(F)C(F)(F)C(F)F)cc1,inactive,
C=C(C)C(=O)OCC(F)(F)C(F)(F)C(F)(F)F,inactive,
O=P(O)(O)OCCC(F)(F)C(F)(F)C(F)(F)C(F)(F)C(F)(F)C(F)(F)F,inactive,
C=CC(F)(F)C(F)(F)C(F)(F)C(F)(F)C(F)(F)C(F)(F)C(F)(F)C(F)(F)F,inactive,
O=C(O)C(F)(F)C(F)(F)F,inactive,
O=C(O)C(F)(F)C(F)(F)C(F)(F)C(F)(F)C(F)(F)C(F)(F)C(F)(F)C(F)(F)C(F)(F)C(F)F,,17.5 µM (active)
FC(F)(F)C(F)(F)C(F)(F)C(F)(F)C(F)(F)C(F)(F)C(F)(F)C(F)(F)CCS,inactive,
C=C(C)C(=O)OCC(F)(F)C(F)(F)C(F)(F)C(F)(F)C(F)(F)C(F)(F)C(F)(F)F,inactive,
O=C(CC(=O)C(F)(F)C(F)(F)F)C(F)(F)F,inactive,
OCC(F)(F)C(F)(F)C(F)(F)C(F)F,inactive,

SMILES,outcome,AC50
CC(C)(C)C(=O)CC(=O)C(F)(F)C(F)(F)C(F)(F)F,,32.8 µM (active)
O=C(O)C(F)(F)C(F)(F)C(F)(F)C(F)(F)C(F)(F)C(F)(F)C(F)(F)C(F)(F)C(F)(F)C(F)(F)C(F)(F)C(F)(F)F,inactive,
FC(F)(F)C(F)(F)C(F)(F)C(F)(F)C(F)(F)C(F)(F)C(F)(F)C(F)(F)F,inactive,
FC(F)(Br)C(F)(F)C(F)(F)C(F)(F)C(F)(F)C(F)(F)Br,inactive,
OCC(F)(F)C(F)(F)C(F)(F)C(F)(F)C(F)(F)C(F)(F)F,,88 µM (active)
OCCCC(F)(F)C(F)(F)C(F)(F)C(F)(F)C(F)(F)C(F)(F)C(F)(F)F,inactive,
OCC(F)(F)C(F)(F)C(F)(F)C(F)(F)C(F)(F)C(F)F,inactive,
O=C(O)C(F)(F)C(F)(F)C(F)(F)C(F)(F)C(F)(F)C(F)(F)C(F)(F)C(F)(F)C(F)(F)C(F)(F)C(F)(F)C(F)(F)C(F)(F)F,inactive,
O=C(O)C(F)(OC(F)(F)C(F)(OC(F)(F)C(F)(OC(F)(F)C(F)(F)C(F)(F)F)C(F)(F)F)C(F)(F)F)C(F)(F)F (stereo not given),inactive,
FC(F)(I)C(F)(F)C(F)(F)C(F)(F)I,inactive,
FC(F)(F)C(F)(F)C(F)(F)CI,inactive,
C=CC(=O)OCC(F)(F)C(F)(F)C(F)(F)C(F)(F)C(F)(F)C(F)(F)C(F)(F)F,inactive,
FC(F)(F)C(F)(F)C(F)(F)C(F)(F)CCI,inactive,
FC(F)(F)C(F)(F)C(F)(F)C(F)(F)C(F)(F)C(F)(F)C(F)(F)I,inactive,
FC(F)(F)C(F)(F)C(F)(F)C(F)(F)C(F)(F)C(F)(F)C(F)(F)Br,inactive,
FC(F)(F)C(F)(F)C(F)(F)C(F)(F)C(F)(F)C(F)(F)CCS,inactive,
O=S(=O)(OCCOC(F)(F)F)C(F)(F)F,inactive,
C=CC(=O)OCC(F)(F)C(F)(F)C(F)(F)C(F)(F)COC(=O)C=C,,9.44 µM (active)
O=S(=O)(OCC(F)F)C(F)(F)F,inactive,
C=C(C)C(=O)OCCC(F)(F)C(F)(F)C(F)(F)C(F)(F)C(F)(C(F)(F)F)C(F)(F)F,inactive,
